# Experimental data: PubChem BioAssay (EPA / NIEHS)
# Results filed as inconclusive are left out. Some structures have more than one record in an assay (separate samples or runs), and their calls can disagree. Calls of active or inactive are those of the source. The calls were made as follows: active = hit-call score of the fitted dose curve at least 0.9, where 1 is the maximum; inconclusive = response in the unintended direction; inactive = score below 0.9.
# Test: CCTE_Mundy_HCI_iCellGluta_NOG_NeuriteCount: CCTE's Neurite Outgrowth Assay in iCellGluta cells for Neurite Count, Mundy Lab (AID 2284342);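 also: chemical exposure about 48 hours starting 2 hours after plating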
SMILES,outcome,AC50
CN/C(=N\[N+](=O)[O-])NCc1cnc(Cl)s1,inactive,–
CCSC(=O)N1CCCCCC1,inactive,–
CO/N=C(/C1=NOCCO1)c1ccccc1Oc1ncnc(Oc2ccccc2Cl)c1F,–,24.4 µM (active)
CS(=O)(=O)c1cc(C(F)(F)F)ccc1C(=O)c1cnoc1C1CC1,inactive,–
C=C(C)CN(CC)c1c([N+](=O)[O-])cc(C(F)(F)F)cc1[N+](=O)[O-],–,26.5 µM (active)
CNC(=O)Oc1cccc2ccccc12,inactive,–
COP(=S)(OC)SCn1nnc2ccccc2c1=O,–,24.4 µM (active)
CCNC(=O)NC(=O)C(C#N)=NOC,inactive,–
Cc1c(COC(=O)[C@@H]2[C@H](/C=C(\Cl)C(F)(F)F)C2(C)C)cccc1-c1ccccc1,–,10.6 µM (active)
COC(=O)N(C(=O)N1CO[C@@]2(C(=O)OC)Cc3cc(Cl)ccc3C2=N1)c1ccc(OC(F)(F)F)cc1,inactive,–
N#CN=C1SCCN1Cc1ccc(Cl)nc1,inactive,–
CC(C)(C)C(=O)C(Oc1ccc(Cl)cc1)n1cncn1 (stereo not given),inactive,–
CS(=O)(=O)c1ccc(C(=O)C2C(=O)CCCC2=O)c([N+](=O)[O-])c1,inactive,–
O=C(Nc1ccccc1-c1ccc(Cl)cc1)c1cccnc1Cl,inactive,38.3 µM (active)
